High-throughput results: PubChem, several laboratories
A selection: hits, their analogues and other compounds. The true share with any hit is near 2.3%.
KLK7 zymogen act = proKLK7 (human) activation, primary screen | activation, % at 7 µM | P49862 | 0.9% of 370,000 active | purified proKLK7, EDANS-DABCYL substrate fluorescence; 100% is mature enzyme control, 0% vehicle;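 active = activation above the mean of all tested compounds plus 3 SD, computed per campaign excluding outliers beyond control limits, cut at about 13% in these data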
ADAM17 inh = ADAM17 inhibition, QFRET primary screen. 0.83% of 370,000 active. recombinant ADAM17, EDANS/DABCYL FRET peptide cleavage. inhibition, % at 6.95 µM;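 active = inhibition above the mean of compounds lying between control limits plus 3 SD, set per campaign, cut at about 8.5% in these data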;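 also: 0% = DMSO-only wells as the low control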
Target sequence (P78536 215-824 limits assumed): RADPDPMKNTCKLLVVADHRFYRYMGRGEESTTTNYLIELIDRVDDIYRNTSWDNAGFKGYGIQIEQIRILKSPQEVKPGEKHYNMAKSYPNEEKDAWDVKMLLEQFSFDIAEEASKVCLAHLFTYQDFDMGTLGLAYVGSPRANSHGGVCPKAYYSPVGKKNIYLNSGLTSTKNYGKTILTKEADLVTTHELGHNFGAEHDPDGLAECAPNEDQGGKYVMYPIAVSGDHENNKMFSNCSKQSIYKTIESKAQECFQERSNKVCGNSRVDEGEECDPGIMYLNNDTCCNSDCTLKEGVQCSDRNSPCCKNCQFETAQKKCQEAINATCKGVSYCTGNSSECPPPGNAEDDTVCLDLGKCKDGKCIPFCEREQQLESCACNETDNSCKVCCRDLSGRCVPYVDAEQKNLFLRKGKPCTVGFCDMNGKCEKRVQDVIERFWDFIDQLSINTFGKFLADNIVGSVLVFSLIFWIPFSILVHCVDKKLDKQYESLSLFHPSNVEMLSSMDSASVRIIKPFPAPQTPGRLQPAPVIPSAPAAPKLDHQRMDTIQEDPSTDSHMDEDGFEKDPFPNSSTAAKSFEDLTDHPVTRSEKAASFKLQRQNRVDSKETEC
ADAM10 inh = inhibitors of human ADAM10; O14672; recombinant ADAM10, EDANS/DABCYL FRET peptide cleavage, 3 h; inhibition, % at 7 µM; 0.62% of 370,000 active; AID 720582;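 active = inhibition above a per-campaign cutoff equal to the mean of compounds falling between control-based bounds plus 3 SD, cut at about 20% in these data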;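 also: 0% = DMSO wells while the 100% control is not disclosed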
V-ATPase pH = yeast V-ATPase proton transport regulation by pHLuorin | response, % at 10 µM | 0.37% of 350,000 active | AID 504577 | S. cerevisiae, pHLuorin cytosolic pH fluorescence; in the data active = response mostly above about 7.3%, no sharp cut-off; inactive = mostly below about 5.4%; also: actives read high
V-ATPase pH SP = regulators of yeast V-ATPase proton transport | S. cerevisiae pHLuorin cytosolic pH | 2% of 980 active | shares compounds with V-ATPase pH | response, % at 10 µM; in the data active = response above about 24%;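 also: plate controls were vehicle wells for no effect and positive control wells for full effect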
Starred values were filed as active, the others as inactive.

How did CC(C)CCP(=O)(O)O do in these assays?
KLK7 zymogen act: 0; ADAM17 inh: -1; ADAM10 inh: -2

Results for COc1ccc(OC)c(N2C(=O)NC(=O)/C(=C/c3ccc([N+](=O)[O-])s3)C2=O)c1 ?
KLK7 zymogen act: 1; ADAM17 inh: -6; ADAM10 inh: 1; V-ATPase pH: 125*

Results for CCCCCCCCn1sccc1=O ?
KLK7 zymogen act: 0; ADAM17 inh: -2; ADAM10 inh: 2; V-ATPase pH: 37*

Results for COC(=O)C1=C(c2ccc(F)cc2OCc2ccccc2)C[C@@H]2CC[C@H]1N2C(=O)NC1Cc2ccccc2C1 ?
KLK7 zymogen act: 0; ADAM17 inh: 10*; ADAM10 inh: 17; V-ATPase pH: 5

How did CN1C(=O)/C(=C/c2ccc(Cl)s2)C(=O)NC1=S do in these assays?
KLK7 zymogen act: 0; ADAM17 inh: 1; ADAM10 inh: 1; V-ATPase pH: 25*

How did O=C1NC(=S)N(c2ccc(F)cc2)C(=O)/C1=C\c1ccoc1 do in these assays?
V-ATPase pH: -1

What do the screens show for `O=C(COc1ccc(Br)cc1)N1CCN(Cc2c[nH]c3ccccc23)CC1`?
KLK7 zymogen act: 0; ADAM17 inh: -1; ADAM10 inh: -8; V-ATPase pH: -2

What do the screens show for `C/C(CC(c1ccccc1)c1c(O)c2ccccc2oc1=O)=N\Nc1ccc([N+](=O)[O-])cc1[N+](=O)[O-]` (configuration not stated)?
KLK7 zymogen act: 0; ADAM17 inh: -2; ADAM10 inh: 2; V-ATPase pH: -2

What do the screens show for `CN1CCCC1CCOC(C)(c1ccccc1)c1ccc(Cl)cc1` (configuration not stated)?
KLK7 zymogen act: -1; ADAM17 inh: -8; ADAM10 inh: -36; V-ATPase pH: 1

What do the screens show for `O=C(COc1ccc2ccccc2c1)N1CCN(Cc2c[nH]c3ccccc23)CC1`?
KLK7 zymogen act: 1; ADAM17 inh: 8.7*; ADAM10 inh: 2; V-ATPase pH: 1

Results for COc1ccc(/C=C2\C(=O)NC(=S)N(C)C2=O)cc1C ?
KLK7 zymogen act: 1; ADAM17 inh: -3; ADAM10 inh: 0; V-ATPase pH: 1

How did O=c1oc2ccccc2c(O)c1C(c1ccc([N+](=O)[O-])cc1)c1c(O)c2ccccc2oc1=O do in these assays?
KLK7 zymogen act: 0; ADAM17 inh: 5; ADAM10 inh: 19; V-ATPase pH: 12*; V-ATPase pH SP: 1

Results for Cc1ccsc1/C=C1\C(=O)NC(=S)N(C)C1=O ?
KLK7 zymogen act: 0; ADAM17 inh: -2; ADAM10 inh: 4; V-ATPase pH: 11*; V-ATPase pH SP: 45*

Results for Cc1ccc([C@@H]2C[C@H]3[C@@H](CN2S(=O)(=O)c2ccc(Cl)cc2)C(=O)C[C@@H](c2ccccc2F)N3S(=O)(=O)c2ccc(C)cc2)cc1 ?
KLK7 zymogen act: 0; ADAM17 inh: -4; ADAM10 inh: -16; V-ATPase pH: -2

How did C[C@@H]1CN([C@H](C)CO)C(=O)c2c(c3ccccc3n2C)-c2ccccc2CO[C@H]1CN(C)Cc1ccc2c(c1)OCCN2C do in these assays?
KLK7 zymogen act: 0; ADAM17 inh: 4; ADAM10 inh: -7; V-ATPase pH: 0

Results for C/C(=N\N1CCCCCC1)c1c(O)n(-c2ccc(C)cc2)c(=O)[nH]c1=O ?
KLK7 zymogen act: 0; ADAM17 inh: -1; ADAM10 inh: -2; V-ATPase pH: 8.7*; V-ATPase pH SP: -4

Results for Cc1nc(N2CCN(Cc3ccc4c(c3)OCO4)CC2)[nH]c(=O)c1C ?
KLK7 zymogen act: -1; ADAM17 inh: -1; ADAM10 inh: -1; V-ATPase pH: 4

Results for CN1C2CCC1C(C(=O)Oc1ccccc1)C(c1ccc(Cl)cc1)C2 (configuration not stated) ?
KLK7 zymogen act: 0; ADAM17 inh: 1; ADAM10 inh: -8

Results for CCCCCn1c(NC(=O)c2ccco2)c(C(=O)OCC)c2nc3ccccc3nc21 ?
V-ATPase pH: 11*

How did Cc1ccc(N2C(=O)NC(=O)/C(=C\c3ccoc3)C2=O)cc1 do in these assays?
KLK7 zymogen act: -1; ADAM17 inh: -1; ADAM10 inh: -3; V-ATPase pH: 5.9*

Results for Cc1cc(OCC(=O)N2CCC(C(=O)O)(c3ccccc3)CC2)c2c(C)c(C)c(=O)oc2c1 ?
KLK7 zymogen act: 11; ADAM17 inh: -239; ADAM10 inh: inactive; V-ATPase pH: 10*; V-ATPase pH SP: 0
